The source made the active and inactive calls. Rule for the calls: active = hit-call score of the fitted dose curve at least 0.9, where 1 is the maximum; inactive = score below 0.9.
Legend:
[1] = biological target: Bile acid receptor (Homo sapiens) (UniProt Q96RI1); test: ATG_IR1_CIS: Attagene CIS-FACTORIAL HepG2 Assay for human Nuclear Receptor Subfamily 1 Group H Member 4 (NR1H4), IR1 submotif (AID 2282946); details: IR1 reporter transcription, actives raise or lower the signal
In short: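 Readout: reporter transcript levels by RT-PCR with fluorescent capillary electrophoresis, from HepG2 cells transiently transfected with multiplexed cis-regulated reporters and dosed 24 h. Gain- or loss-of-signal fitted versus DMSO negative control.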

[2] = ATG_GRE_CIS: Attagene CIS-FACTORIAL HepG2 Assay for human Glucocorticoid Response Elements (GRE) (AID 2282947); details: HepG2 GRE cis-reporter, Attagene multiplex mRNA; actives raise or lower the signal
In short: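 Cells (HepG2) bearing transfected cis-promoter reporter transcription units were treated with chemical for 24 hours. Reporter mRNA was measured via RT-PCR with capillary electrophoresis, and activity was fitted in both directions relative to DMSO.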

[3] = ATG_ISRE_CIS: Attagene CIS-FACTORIAL HepG2 Assay for human Interferon Regulatory Factor 1 (IRF1) binding to an Interferon-Stimulated Response Element (ISRE) (AID 2282948); details: HepG2 ISRE cis-reporter (Attagene), mRNA transcription readout; actives raise or lower the signal
In short: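 Multiplexed mRNA reporter readout in human liver HepG2 cells: cis-element-driven reporters transfected, compound added for 24 h, transcripts amplified, fluorescently labelled and sized by capillary electrophoresis; curve fitting bidirectional against DMSO.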

[4] = ATG_M_32_CIS: Attagene CIS-FACTORIAL HepG2 Assay for M32 Transcription Factor (Internal Marker) (AID 2282949); details: HepG2 Attagene cis-factorial M32 reporter, mRNA; actives raise or lower the signal;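 note: background control marker of the multiplexed CIS panel rather than a real target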
In short: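 HepG2 human liver cells transiently transfected with cis-promoter-driven multiple reporter transcription units, dosed 24 h. Reporter mRNA quantified by RT-PCR, FAM-labelled primer extension, HpaI digest and capillary electrophoresis; bidirectional fit versus DMSO baseline.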

[5] = ATG_M_06_CIS: Attagene CIS-FACTORIAL HepG2 Assay for M06 Transcription Factor (Internal Marker) (AID 2282950); details: HepG2 Attagene CIS-FACTORIAL M06 internal marker reporter; actives raise or lower the signal
In short: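 Internal background marker within multiplexed cis-reporter HepG2 system. Cells transiently transfected, dosed 24 h; reporter mRNA measured by RT-PCR, HpaI digestion and capillary electrophoresis. Bidirectional fit relative to DMSO.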

[6] = biological target: Hypoxia-inducible factor 1-alpha (Homo sapiens) (UniProt Q16665); test: ATG_HIF1a_CIS: Attagene CIS-FACTORIAL HepG2 Assay for human Hypoxia Inducible Factor 1 (HIF1A) (AID 2282951); details: HepG2 Attagene cis-factorial HIF1a reporter transcription; actives raise or lower the signal
In short: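 HepG2 cells transiently transfected with multiplexed cis-promoter reporter units; reporter mRNA read 24 h after dosing by RT-PCR, 6-FAM primer-extension labelling, HpaI digestion and capillary electrophoresis. Bidirectional fit versus DMSO baseline.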

[7] = biological target: Hepatocyte nuclear factor 6 (Homo sapiens) (UniProt Q9UBC0); test: ATG_HNF6_CIS: Attagene CIS-FACTORIAL HepG2 Assay for human Hepatocyte Nuclear Factor 6 (HNF6) (AID 2282952); details: HepG2 Attagene cis-factorial HNF6 reporter transcription; actives raise or lower the signal
In short: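 First, HepG2 cells were transfected with the multiplexed cis reporter library and dosed with chemical for 24 h. Next, RNA was reverse-transcribed, PCR-amplified and fluorescently labelled. Finally, HpaI-digested fragments were read by capillary electrophoresis.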

[8] = biological target: Heat shock factor protein 1 (Homo sapiens) (UniProt Q00613); test: ATG_HSE_CIS: Attagene CIS-FACTORIAL HepG2 Assay for human Heat Shock Transcription Factor 1 (HSE) (AID 2282953); details: HepG2 HSE cis-reporter, Attagene RNA transcription; actives raise or lower the signal
In short: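 HepG2 cells transfected with cis-promoter reporter units sensing endogenous transcription factor activity; reporter mRNA quantified 24 h post-dose by RT-PCR and capillary electrophoresis of 6-FAM-labelled products. Bidirectional fitting against DMSO.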

[9] = ATG_MRE_CIS: Attagene CIS-FACTORIAL HepG2 Assay for human Metal Responsive Element (MRE) (AID 2282954); details: HepG2 MRE cis-reporter transcription, Attagene multiplex; actives raise or lower the signal
In short: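 Cells were transfected with cis-promoter reporter transcription units, then dosed for 24 h. RNA was reverse-transcribed, amplified, fluorescently labelled and resolved by capillary electrophoresis, and activity was fitted in both directions relative to DMSO.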

[10] = biological target: Paired box protein Pax-6 (Homo sapiens) (UniProt P26367); test: ATG_Pax6_CIS: Attagene CIS-FACTORIAL HepG2 Assay for human Paired Box 6 (PAX6) (AID 2282956); details: HepG2 CIS-FACTORIAL PAX6 reporter transcription, RNA readout; actives raise or lower the signal
In short: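 Fluorescent RT-PCR products separated by capillary electrophoresis report PAX6-linked promoter mRNA in HepG2 cells 24 h post-dose. Curves fitted bidirectionally, DMSO as negative control.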

[11] = ATG_PXRE_CIS: Attagene CIS-FACTORIAL HepG2 Assay for human Pregnane X Receptor Element (PXRE) (AID 2282957); details: HepG2 Attagene CIS-FACTORIAL PXRE reporter, mRNA; actives raise or lower the signal
In short: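 After a 24 h chemical incubation, total RNA from transfected HepG2 cells was reverse-transcribed and reporter cDNA amplified, FAM-labeled, HpaI-digested and sized by capillary electrophoresis. DMSO served as baseline for bidirectional curve fitting.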

[12] = ATG_PPRE_CIS: Attagene CIS-FACTORIAL HepG2 Assay for human Peroxisome Proliferator-activated Response Element (PPRE) (AID 2282958); details: HepG2 PPRE cis-element reporter, Attagene transcription factor profiling; actives raise or lower the signal
In short: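 HepG2 cells transiently transfected with multiplexed cis-element reporter units measure endogenous transcription factor activity. After 24 h compound exposure, reporter mRNA is quantified by RT-PCR, 6-FAM labeling, HpaI digestion and capillary electrophoresis; bidirectional fits are made against DMSO baseline.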

[13] = ATG_RORE_CIS: Attagene CIS-FACTORIAL HepG2 Assay for human RAR-related Orphan Receptor Element (RORE) (AID 2282959); details: HepG2 Attagene cis-factorial RORE reporter, mRNA; actives raise or lower the signal
In short: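 HepG2 cells transiently transfected with multiple cis-element reporter transcription units, exposed to chemical for 24 h. Reporter mRNA quantified by RT-PCR, 6-FAM primer-extension labeling, HpaI digestion and capillary electrophoresis; bidirectional fit versus DMSO baseline.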

[14] = ATG_Sox_CIS: Attagene CIS-FACTORIAL HepG2 Assay for human SRY-box transcription factor (SOX) (AID 2282960); details: HepG2 Attagene cis-factorial SOX reporter, mRNA; actives raise or lower the signal
In short: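 HepG2 cells transiently transfected with cis-element-driven multiple reporter transcription units, dosed 24 h; reporter mRNA measured by RT-PCR, FAM labelling, HpaI digestion and capillary electrophoresis. Bidirectional fit versus DMSO baseline.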

[15] = biological target: Transcription factor Sp1 (Homo sapiens) (UniProt P08047); test: ATG_Sp1_CIS: Attagene CIS-FACTORIAL HepG2 Assay for human Specificity Protein 1 (Sp1) (AID 2282961); details: HepG2 Sp1 cis-reporter transcription, actives raise or lower the signal
In short: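 HepG2 cells transiently transfected with multiple reporter transcription units driven by cis-regulatory elements; Sp1-responsive reporter mRNA measured 24 h after dosing by RT-PCR and capillary electrophoresis fluorescence, fitted bidirectionally against DMSO baseline.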

[16] = ATG_SREBP_CIS: Attagene CIS-FACTORIAL HepG2 Assay for human Sterol Regulatory Element Binding (SREBP) (AID 2282962); details: HepG2 Attagene cis-factorial SREBP reporter, mRNA; actives raise or lower the signal
In short: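 Endogenous factor activity is measured in HepG2 through multiplexed reporter units under cis-element control. Following a 24 h incubation, reporter transcripts are reverse-transcribed, PCR-amplified and sized by capillary electrophoresis; activity is fitted in both directions relative to DMSO.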

[17] = ATG_TA_CIS: Attagene CIS-FACTORIAL HepG2 Assay for human TA Basal Promoter (AID 2282964); details: HepG2 Attagene CIS-factorial TA basal promoter reporter; actives raise or lower the signal
In short: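 HepG2 cells transiently transfected with multiple reporter units under cis promoter elements, reporting endogenous transcription factor activity; this endpoint tracks the TA basal promoter as background control. Reporter mRNA after 24 h dosing measured by RT-PCR/capillary electrophoresis; bidirectional fits versus DMSO.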

[18] = ATG_TCF_b_cat_CIS: Attagene CIS-FACTORIAL HepG2 Assay for human T-Cell-Factor with beta-catenin (TCF/b-cat) (AID 2282965); details: HepG2 TCF/beta-catenin cis-reporter transcription, actives raise or lower the signal
In short: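 In this cis-format system, transfected HepG2 cells report endogenous transcription factor activity. Readout after 24 h exposure is reporter transcript abundance from RT-PCR and capillary electrophoresis, analysed for gain or loss of signal versus DMSO.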

[19] = ATG_PBREM_CIS: Attagene CIS-FACTORIAL HepG2 Assay for human Phenobarbital-responsive Enhancer Module (PBREM) (AID 2282955); details: HepG2 PBREM cis-reporter, Attagene multiplexed transcription; actives raise or lower the signal
In short: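 HepG2 cells transiently transfected with multiple cis-regulated reporter transcription units; endogenous factor activity at the PBREM element measured as reporter mRNA 24 h after dosing, via RT-PCR and capillary electrophoresis of fluorescent fragments; bidirectional fitting versus DMSO.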

[20] = biological target: Signal transducer and activator of transcription 3 (Homo sapiens) (UniProt P40763); test: ATG_STAT3_CIS: Attagene CIS-FACTORIAL HepG2 Assay for human Signal Transducer and Activator of Transcription 3 (STAT3) (AID 2282963); details: HepG2, Attagene cis-factorial STAT3 reporter transcription; actives raise or lower the signal
In short: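 HepG2, MRTU-transfected, 24 h dosing. RNA → RT → PCR → FAM label → HpaI → CE. Bidirectional fit vs DMSO.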

Measured: AC50

Sequence of Transcription factor Sp1 (Homo sapiens) (P08047 whole entry, looked up): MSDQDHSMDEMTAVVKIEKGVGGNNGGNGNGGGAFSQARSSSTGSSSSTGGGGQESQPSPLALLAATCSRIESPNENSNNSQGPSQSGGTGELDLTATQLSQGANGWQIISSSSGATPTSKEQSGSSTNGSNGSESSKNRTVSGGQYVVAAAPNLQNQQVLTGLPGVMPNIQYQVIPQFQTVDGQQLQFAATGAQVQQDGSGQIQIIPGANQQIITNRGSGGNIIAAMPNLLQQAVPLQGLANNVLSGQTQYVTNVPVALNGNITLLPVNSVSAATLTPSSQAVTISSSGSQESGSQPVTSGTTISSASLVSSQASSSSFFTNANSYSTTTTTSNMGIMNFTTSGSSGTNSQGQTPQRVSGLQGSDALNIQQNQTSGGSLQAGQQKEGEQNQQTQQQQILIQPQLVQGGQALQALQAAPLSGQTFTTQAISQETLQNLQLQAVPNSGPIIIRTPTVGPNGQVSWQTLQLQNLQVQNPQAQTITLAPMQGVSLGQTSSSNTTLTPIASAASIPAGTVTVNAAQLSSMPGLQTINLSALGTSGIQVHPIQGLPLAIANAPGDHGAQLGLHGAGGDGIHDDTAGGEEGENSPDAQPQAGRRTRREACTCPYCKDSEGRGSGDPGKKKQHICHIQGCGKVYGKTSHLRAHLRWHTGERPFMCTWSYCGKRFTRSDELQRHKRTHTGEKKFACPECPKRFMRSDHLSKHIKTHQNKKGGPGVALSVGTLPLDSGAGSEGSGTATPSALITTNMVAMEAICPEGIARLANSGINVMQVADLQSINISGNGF
Sequence of Hypoxia-inducible factor 1-alpha (Homo sapiens) (Q16665 whole entry, looked up): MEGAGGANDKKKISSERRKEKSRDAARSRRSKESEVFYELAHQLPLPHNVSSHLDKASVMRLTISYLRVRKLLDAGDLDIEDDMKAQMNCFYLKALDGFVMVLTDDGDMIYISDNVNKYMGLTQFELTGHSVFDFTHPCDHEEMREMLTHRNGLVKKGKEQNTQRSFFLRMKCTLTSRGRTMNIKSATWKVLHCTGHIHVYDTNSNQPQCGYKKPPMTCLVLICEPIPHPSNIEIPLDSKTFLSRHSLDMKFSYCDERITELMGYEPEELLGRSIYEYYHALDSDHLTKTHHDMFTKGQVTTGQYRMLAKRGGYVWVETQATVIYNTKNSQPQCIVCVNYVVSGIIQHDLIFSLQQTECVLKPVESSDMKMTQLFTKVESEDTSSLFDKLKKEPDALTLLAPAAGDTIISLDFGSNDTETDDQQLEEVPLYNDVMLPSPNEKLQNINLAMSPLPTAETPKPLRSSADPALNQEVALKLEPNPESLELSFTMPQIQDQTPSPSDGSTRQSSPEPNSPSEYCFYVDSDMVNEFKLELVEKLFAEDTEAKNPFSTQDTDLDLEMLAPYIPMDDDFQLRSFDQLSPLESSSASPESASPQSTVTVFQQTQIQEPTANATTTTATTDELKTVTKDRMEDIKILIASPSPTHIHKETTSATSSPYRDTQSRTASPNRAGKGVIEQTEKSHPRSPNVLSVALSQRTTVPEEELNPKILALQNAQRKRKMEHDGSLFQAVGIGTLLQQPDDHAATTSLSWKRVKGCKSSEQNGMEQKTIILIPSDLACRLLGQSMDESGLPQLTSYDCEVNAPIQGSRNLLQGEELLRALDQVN
Sequence of Hepatocyte nuclear factor 6 (Homo sapiens) (Q9UBC0 whole entry, looked up, the tested form may be a part): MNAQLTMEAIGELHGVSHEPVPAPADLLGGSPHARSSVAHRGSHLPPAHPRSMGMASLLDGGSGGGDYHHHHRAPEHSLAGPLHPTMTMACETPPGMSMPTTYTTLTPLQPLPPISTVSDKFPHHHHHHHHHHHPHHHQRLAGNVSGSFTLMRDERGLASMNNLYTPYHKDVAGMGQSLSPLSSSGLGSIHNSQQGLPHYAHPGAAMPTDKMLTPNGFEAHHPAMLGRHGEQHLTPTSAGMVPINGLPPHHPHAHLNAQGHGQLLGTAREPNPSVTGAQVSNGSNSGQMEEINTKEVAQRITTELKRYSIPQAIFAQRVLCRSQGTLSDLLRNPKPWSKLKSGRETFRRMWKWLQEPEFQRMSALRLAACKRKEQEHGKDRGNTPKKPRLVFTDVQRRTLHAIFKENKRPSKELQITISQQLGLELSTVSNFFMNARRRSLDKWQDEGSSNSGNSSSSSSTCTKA
Sequence of Heat shock factor protein 1 (Homo sapiens) (Q00613 whole entry, looked up): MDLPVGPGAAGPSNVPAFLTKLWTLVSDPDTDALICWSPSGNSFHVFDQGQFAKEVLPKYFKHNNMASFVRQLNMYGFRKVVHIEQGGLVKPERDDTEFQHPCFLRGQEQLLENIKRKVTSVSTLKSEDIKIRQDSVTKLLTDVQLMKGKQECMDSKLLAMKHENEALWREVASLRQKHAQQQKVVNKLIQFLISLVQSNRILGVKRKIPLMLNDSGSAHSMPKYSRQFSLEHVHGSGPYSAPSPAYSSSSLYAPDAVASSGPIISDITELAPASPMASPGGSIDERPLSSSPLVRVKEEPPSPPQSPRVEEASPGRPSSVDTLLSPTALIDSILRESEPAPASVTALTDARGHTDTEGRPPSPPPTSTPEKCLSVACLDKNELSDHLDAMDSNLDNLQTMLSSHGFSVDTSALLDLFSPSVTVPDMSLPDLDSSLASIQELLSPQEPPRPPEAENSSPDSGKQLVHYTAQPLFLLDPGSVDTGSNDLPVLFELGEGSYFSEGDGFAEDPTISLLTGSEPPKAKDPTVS
Sequence of Paired box protein Pax-6 (Homo sapiens) (P26367 whole entry, looked up): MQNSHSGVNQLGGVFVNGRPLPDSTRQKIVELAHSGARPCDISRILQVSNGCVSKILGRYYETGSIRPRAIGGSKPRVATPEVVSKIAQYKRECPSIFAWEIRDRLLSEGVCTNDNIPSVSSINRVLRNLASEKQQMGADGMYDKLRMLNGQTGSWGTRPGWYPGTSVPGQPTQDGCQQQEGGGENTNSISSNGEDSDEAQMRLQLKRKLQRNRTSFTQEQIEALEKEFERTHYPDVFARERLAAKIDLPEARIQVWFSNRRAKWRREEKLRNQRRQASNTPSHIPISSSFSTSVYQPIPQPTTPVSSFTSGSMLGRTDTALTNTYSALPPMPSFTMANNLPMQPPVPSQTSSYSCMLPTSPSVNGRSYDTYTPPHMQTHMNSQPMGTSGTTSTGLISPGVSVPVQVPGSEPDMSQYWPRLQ
Sequence of Signal transducer and activator of transcription 3 (Homo sapiens) (P40763 whole entry, looked up): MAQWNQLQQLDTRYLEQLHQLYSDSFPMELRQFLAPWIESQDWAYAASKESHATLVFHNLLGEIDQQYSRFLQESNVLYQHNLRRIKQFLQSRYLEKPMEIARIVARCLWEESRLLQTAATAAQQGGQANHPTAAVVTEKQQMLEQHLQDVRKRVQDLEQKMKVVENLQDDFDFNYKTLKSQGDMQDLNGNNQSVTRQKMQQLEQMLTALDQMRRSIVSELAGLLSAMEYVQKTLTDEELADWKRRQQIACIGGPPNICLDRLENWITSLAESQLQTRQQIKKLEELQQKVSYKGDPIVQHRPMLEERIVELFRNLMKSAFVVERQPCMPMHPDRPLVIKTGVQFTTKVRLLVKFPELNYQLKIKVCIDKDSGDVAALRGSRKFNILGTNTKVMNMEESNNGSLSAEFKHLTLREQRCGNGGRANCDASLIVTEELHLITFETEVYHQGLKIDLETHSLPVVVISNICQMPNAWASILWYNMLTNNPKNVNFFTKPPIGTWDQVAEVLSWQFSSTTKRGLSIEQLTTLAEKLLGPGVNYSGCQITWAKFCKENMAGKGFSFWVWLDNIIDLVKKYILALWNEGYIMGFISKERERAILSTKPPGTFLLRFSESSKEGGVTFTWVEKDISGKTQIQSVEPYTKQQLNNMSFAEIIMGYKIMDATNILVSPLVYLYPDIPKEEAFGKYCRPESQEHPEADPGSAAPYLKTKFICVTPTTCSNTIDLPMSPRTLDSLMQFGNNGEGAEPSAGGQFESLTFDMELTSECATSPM
Sequence of Bile acid receptor (Homo sapiens) (Q96RI1 whole entry, looked up): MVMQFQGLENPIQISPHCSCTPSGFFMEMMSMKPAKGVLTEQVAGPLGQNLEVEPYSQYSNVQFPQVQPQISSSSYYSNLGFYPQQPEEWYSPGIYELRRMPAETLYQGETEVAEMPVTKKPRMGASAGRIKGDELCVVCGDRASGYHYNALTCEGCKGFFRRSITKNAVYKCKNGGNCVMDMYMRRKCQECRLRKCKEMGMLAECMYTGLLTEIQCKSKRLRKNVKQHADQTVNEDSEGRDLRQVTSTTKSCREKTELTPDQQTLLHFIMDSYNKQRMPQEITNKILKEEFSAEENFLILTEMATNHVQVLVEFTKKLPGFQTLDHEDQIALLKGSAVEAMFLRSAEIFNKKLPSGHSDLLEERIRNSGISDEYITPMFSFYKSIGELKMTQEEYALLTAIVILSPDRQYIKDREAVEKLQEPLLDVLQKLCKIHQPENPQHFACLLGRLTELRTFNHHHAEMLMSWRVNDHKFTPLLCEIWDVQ

O=Cc1ccc(F)cc1
not listed: [19] | [20]
inactive: all other assays above

CN(C)CCCN
not listed: [14] | [18]
inactive: all other assays above

CC1CCC(C(C)(C)O)CC1 (centres undefined)
not listed: [16]
inactive: all other assays above

CCCC(=O)C(C)=O
active: [11] 16.2 µM
not listed: [20]
inactive: all other assays above

Cc1cccc(C)c1C
not listed: [13]
inactive: all other assays above

Nc1ccc(F)c([N+](=O)[O-])c1
not listed: [14] | [20]
inactive: all other assays above

NC(=O)c1ccccc1Cl
active: [3] 100 µM | [8] 62.7 µM | [10] 65 µM | [11] 40.7 µM | [14] 68.9 µM | [15] 41.1 µM | [18] 65.8 µM
not listed: [9] | [12]
inactive: all other assays above

Cc1ccc2n[nH]nc2c1
not listed: [12] | [19]
inactive: all other assays above

O=C(O)c1ccc([N+](=O)[O-])cc1
not listed: [7] | [8] | [9] | [12] | [17]
inactive: all other assays above

C#C[C@]1(O)CC[C@H]2[C@@H]3CCC4=Cc5oncc5C[C@]4(C)[C@H]3CC[C@@]21C
active: [1] 23.5 µM | [3] 31.2 µM | [7] 60.9 µM | [8] 58.2 µM | [9] 27.3 µM | [19] 5.83 µM | [10] 20.1 µM | [14] 61.3 µM | [15] 57.6 µM | [16] 14.8 µM | [17] 8.11 µM | [18] 22 µM
inactive: [2] | [4] | [5] | [12] | [13] | [20]

c1cc(C(c2ccc(OCC3CO3)cc2)c2ccc(OCC3CO3)cc2)ccc1OCC1CO1 (centres undefined)
active: [3] 14.7 µM | [6] 56.4 µM | [7] 25.3 µM | [8] 12.5 µM | [9] 13.4 µM | [10] 9.85 µM | [12] 100 µM | [14] 9.7 µM | [15] 100 µM | [16] 26.3 µM | [20] 66.3 µM | [17] 19.8 µM | [18] 8.93 µM
inactive: [1] | [2] | [5]

CCCCCCCCCCCCCC(=O)O
not listed: [8] | [12] | [16] | [17] | [20]
inactive: all other assays above

NCCOCCO
active: [6] 30.2 µM
not listed: [7] | [12] | [19]
inactive: all other assays above

CCCc1c(OCCCOc2ccc(OCC(=O)O)cc2)ccc(C(C)=O)c1O
active: [8] 150 µM | [9] 79.2 µM | [11] 8.44 µM | [12] 0.272 µM | [13] 4.66 µM | [17] 26.7 µM | [18] 25.6 µM
not listed: [6] | [19]
inactive: all other assays above

C=CCOC(=O)CCC1CCCCC1
not listed: [7] | [8] | [13] | [16] | [18]
inactive: all other assays above

C[Si](O[Si](C)(C)C)O[Si](C)(C)C
active: [11] 13.4 µM
not listed: [7] | [13]
inactive: all other assays above

— PubChem BioAssay (EPA / NIEHS)
